# Compound activity: PubChem BioAssay, National Center for Advancing Translational Sciences (NCATS)
# Sampled rows, rich in hits. Any-hit rate of the full collection: about 3.6%.
# GCN5L2 inh – GCN5L2 (KAT2A) acetyltransferase inhibition; GCN5L2 HAT assay, ThioGlo1 CoA-SH fluorescence; Potency, µM (doses to about 58.9 µM), inactives show at the highest dose activity change, negative = inhibition, usual class: inhibitors; actives 0.21% (n = 390,000); note: potency is the fitted concentration of half-maximal effect; % is set by controls: 0 for no effect and ±100 for the full control effect
#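 Preincubate 20nM GCN5L2 with compound 15 min, RT → add 50uM ThioGlo1 + 75uM H3(1-25) + 70uM acetyl-CoA → read fluorescence 0 and 20 min. Primary qHTS; fluorescent artifacts likely.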
# Rango dissoc inh – inhibitors of RanGTP-induced Rango-importin beta complex dissociation; Biochemical FRET Rango-importin beta, RanGTP-induced dissociation; AID 540253; Potency, µM (top dose mostly 46.1 µM), for inactives: at the top dose activity change, negative = inhibition; actives 0.071% (n = 340,000); calls by dose curve; note: potency is the fitted concentration of half-maximal effect; % of control where 0% means no effect; nearly all actives have a fitted effect of over 45% in size
#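 Rango/importin beta premix (0.1/0.25 uM final), PBS + 1 mM DTT + 0.02% Tween-20 + 0.1% BSA; cpd 5 min RT; FRET pre-read; + RanGTP-RCC1 (0.6 uM Ran, 2 mM GTP, 0.2 uM RCC1); 45 min RT; FRET post-read, ex 430, em 486/530 nm.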
# PLK1 PBD inh – PLK1 (human) polo-box domain binding inhibition; P53350; Plk1 PBD binding of FITC phosphopeptide, fluorescence polarization; Potency, µM, inactives show max response, negative = inhibition, actives largely listed as inhibitors; actives 2.8% (n = 360,000); note: potency is the fitted concentration of half-maximal effect; series mostly up to about 57 µM; % is set by controls: 0 for no effect and ±100 for the full control effect; nearly all actives have a fitted effect of over 65% in size
# Target sequence (P53350 whole entry, looked up, the tested form may be a part): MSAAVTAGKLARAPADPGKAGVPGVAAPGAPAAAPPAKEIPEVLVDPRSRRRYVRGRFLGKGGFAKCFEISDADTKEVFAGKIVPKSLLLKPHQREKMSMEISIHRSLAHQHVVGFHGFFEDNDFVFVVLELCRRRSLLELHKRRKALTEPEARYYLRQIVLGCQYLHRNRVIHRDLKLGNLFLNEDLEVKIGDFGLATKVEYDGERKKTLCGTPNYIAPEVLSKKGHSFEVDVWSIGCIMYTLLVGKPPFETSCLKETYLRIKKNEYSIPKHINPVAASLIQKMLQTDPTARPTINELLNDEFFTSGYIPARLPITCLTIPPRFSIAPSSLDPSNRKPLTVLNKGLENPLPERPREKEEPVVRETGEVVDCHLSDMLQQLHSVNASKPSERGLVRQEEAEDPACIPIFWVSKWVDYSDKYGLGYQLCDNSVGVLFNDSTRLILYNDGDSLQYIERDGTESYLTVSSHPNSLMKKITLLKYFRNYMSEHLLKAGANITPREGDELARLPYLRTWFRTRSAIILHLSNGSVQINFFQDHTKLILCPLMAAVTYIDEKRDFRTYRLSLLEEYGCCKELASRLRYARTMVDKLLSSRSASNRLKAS
# PI5P4Ka inh – inhibitors of human PI5P4K alpha | P48426 | PI5P4Kalpha enzyme, ADP-Glo luminescence, 60 min; active compounds read low | max response, % | actives 1.2% (n = 330,000); active = max response of -50% or lower; inconclusive = between -30% and -50%; inactive = -30% or higher; note: value at the top dose of about 77 µM; % is set by controls: 0 for no effect and ±100 for the full control effect
#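 Compounds were pin-transferred onto PI5P4Kalpha and substrate in HEPES pH 7.4 buffer with EGTA, CHAPS and 5% DMSO. ATP (5 microM final) started the reaction, which ran 60 minutes at room temperature before ADP-Glo detection.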
# Rango-impB inh – inhibitors of Rango-importin beta complex formation; Q14974; Rango CFP/YFP FRET sensor + importin beta, 45 min; Potency, µM (highest dose often 92.2 µM), for inactives: at the top dose inhibition of complex formation; actives 0.031% (n = 340,000); AID 540263; calls by dose curve;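 note: potency is the fitted concentration of half-maximal effect; 0% = DMSO wells and 100% = buffer wells lacking importin beta; nearly all actives have a fitted effect of over 15% in size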
#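 FRET biosensor Rango (snurportin 1 IBB between N-terminal EYFP and C-terminal Cerulean), 50 nM in PBS/1 mM DTT/0.02% Tween-20/0.1% BSA, preincubated 5 min RT with compound; 0.125 microM importin beta added, 45 min RT, CFP/YFP FRET ratio read.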
# VDR inh – blocks the human vitamin D receptor | actives 0.93% (n = 400,000) | VDR-SRC2-3 peptide fluorescence polarization, 2 h | Potency, µM, without a hit: max response, negative = inhibition, most hits filed as inhibitors | P11473; note: potency is the fitted concentration of half-maximal effect; % is set by controls: 0 for no effect and ±100 for the full control effect
#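 Compounds are added to VDR with labelled SRC2-3 coactivator peptide and held 2 h at room temperature. Inhibition of the VDR–peptide interaction is then read as a change in fluorescence polarization.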
# ADP-Glo counter – counter-screen for PI5P4K inhibitors: ADP-Glo detection interference, no enzyme; shares compounds with PI5P4Ka inh; ADP-Glo detection counter-screen, luciferase luminescence, no enzyme; Potency, µM (titrated, usually from 76.9 µM), for the others: at the highest dose activity change, negative = inhibition, actives largely listed as inhibitors; 1,100 tested, under 10 active; AID 743285
# * = called active by the depositor; ? = inconclusive; / = no result shown. Unless noted, calls come from the whole dose curve; as a rule, active = well fitted curve in the direction sought with a large enough effect; inconclusive = small, poorly fitted or top-dose-only effect, or another doubt; inactive = no such curve, though single readings can be large; an effect the other way counts as inactive or inconclusive.
SMILES,GCN5L2 inh,Rango dissoc inh,PLK1 PBD inh,PI5P4Ka inh,Rango-impB inh,VDR inh,ADP-Glo counter
O=C(Nc1ccc2c(c1)OCO2)c1n[nH]c(=O)c2ccccc12,-9.3%,6.2%,-21.8%,-56.9*,1.6%,-19.3%,0.9%
COC(=O)c1c[nH]c(=O)c2ccccc12,-1.4%,2.3%,15µM*,-56.3*,0.7%,?,-6.5%
CCOC(=O)/C=C1/SCC(=O)N1CC(=O)NC12CC3CC(CC(C3)C1)C2,/,1.6%,-8.1%,-4.1,0.1%,5.4%,/
O=C(Nc1nc(-c2ccco2)c(-c2ccco2)s1)C1CC(=O)N(c2ccc3c(c2)OCCO3)C1 (stereo not drawn),?,-8.8%,?,-76.1*,?,?,3.0%
Cc1ccc(S(=O)(=O)N(CC(=O)Nc2ccccc2C(=O)O)c2ccccc2C)cc1,-5.1%,9.2%,-6.3%,-50.6*,-2.8%,-11.0%,0.0%
CS(=O)(=O)c1ccc(C(=O)Nc2nc(-c3ccco3)c(-c3ccco3)s2)cc1,?,-20.4%,-26.9%,-83.9*,?,?,3.6%
O=C(CSc1ncnc2c1nnn2Cc1ccccc1)NC1CCCC1,-0.8%,0.5%,-29.5%,-0.8,-4.1%,-2.9%,/
CCCCc1nc2cc(C(=O)N3CCNC(=O)C3CC(=O)OC)ccc2o1 (stereo not drawn),-13.7%,13.9%,-5.2%,0.3,-2.5%,-0.7%,/
CCOC(=O)C1=C(C)N(CCCCCC(=O)O)C(=O)NC1c1cccc([N+](=O)[O-])c1 (stereo not drawn),-5.1%,-8.4%,-15.1%,-14.8,0.6%,3.7%,/
Cc1ccc(C)c(NC(=O)C2(C)CCN2C(=O)C(C)C)c1 (stereo not drawn),/,/,-8.9%,0.9,/,/,/
CC(C)C[C@@H](NC(=O)[C@H](Cc1ccccc1)NC(=O)c1cnccn1)B(O)O,1.6%,/,/,/,/,-10.1%,/
COc1ccccc1Cc1c(-c2ccco2)nc2cc(C)c(Br)c(C)n12,/,/,?,-64.4*,/,/,-1.3%
COc1ccc(C(=O)Nc2ccc3c(c2)N(C2CCCC2)C(=O)c2ccccc2S3)cc1OC,1.2%,/,/,/,/,1.5%,/
CCOC(=O)Nc1ccc2c(CNC(C)c3ccccc3OC)cc(=O)oc2c1 (stereo not drawn),-5.9%,-8.0%,-0.8%,-90.3*,0.5%,-7.6%,-5.6%
Cc1c(C(=O)N2CCCC2)oc2c1-c1nn(CC(=O)NCc3cccc(Br)c3)cc1CC2,0.1%,/,/,/,/,6.2%,/
CCC1CCCCN1CCCNC(=O)c1ccc2c(c1)N(Cc1ccccc1F)C(=O)c1ccccc1S2(=O)=O (stereo not drawn),1.8%,/,/,/,/,-17.6%,/
CCOc1ccc(CCNC(=O)Cn2ncc3c([nH]c4ccccc43)c2=O)cc1OCC,?,/,/,/,/,-2.0%,/
Cc1ccc(-c2ccc(CN3C(C)C(=O)N(Cc4cn(Cc5ccco5)nn4)CCS3(=O)=O)cc2)c(C)c1 (stereo not drawn),/,/,-15.0%,-53.3*,/,/,-2.1%
COc1ccccc1N1CCN(c2nc(-c3ccc(C)cc3)nc3ccccc23)CC1,-14.5%,/,/,/,/,10.6%,/
COCCn1c(CCC(=O)Nc2ccc(OC)c(OC)c2)nc2cccnc21,-13.9%,/,/,/,/,17.3%,/
CC1CCN(CC2CCN(C(=O)Nc3ccc(Br)cc3F)CC2)CC1,1.0%,/,/,/,/,10.0%,/
CCC1=Nc2cc(C(=O)O)ccc2Sc2ccccc21,-2.6%,16.9%,-18.7%,-57.3*,-0.3%,-2.3%,-1.9%
O=C(COc1ccc([N+](=O)[O-])cc1)Nc1cccnc1,-0.1%,9.3%,-6.2%,-54.1*,-2.9%,-23.6%,-1.7%
CCc1ccc(CNC(=O)c2sc3ncccc3c2-n2c(C)ccc2C)cc1,-7.7%,/,/,/,/,1.5%,/
Cn1c(=O)c2[nH]c(-c3ccc(S(=O)(=O)O)cc3)nc2n(C)c1=O,-25.4%,-20.0%,0.1%,-54.3*,-1.0%,1.5%,-4.3%
SMILES,GCN5L2 inh,Rango dissoc inh,PLK1 PBD inh,PI5P4Ka inh,Rango-impB inh,VDR inh,ADP-Glo counter
O=C(c1ccco1)N1CCN(C(=O)c2ccc(-c3ccc([N+](=O)[O-])cc3)o2)CC1,?,8.3%,-20.9%,-74.3*,-1.6%,-26.6%,2.6%
O=c1cc(CSc2nnc(-c3cccs3)n2Cc2ccccc2)nc2sc3ccccc3n12,-12.2%,-6.0%,-19.7%,-51.3*,-2.9%,-0.9%,6.1%
CCOc1ccc(/C=C\c2nc(O)c([N+](=O)[O-])c(=O)[nH]2)cc1OCC,22.2%,-2.1%,2.1%,-23.9,-1.6%,?,/
COc1ccc(NC(=O)c2cc3c(=O)n(Cc4ccco4)ccc3nc2C)c(OC)c1,-22.1%,/,/,/,/,-2.7%,/
O=C(c1ccc2c(c1)OCCO2)N1CCN(c2ccccn2)CC1,-3.8%,1.5%,-0.8%,10.0,6.3%,-15.5%,/
O=C(COC(=O)c1ccco1)Nc1nc2c(F)c(F)c(F)cc2s1,-14.9%,-5.6%,-28.3%,-53.3*,?,6.3%,2.2%
CCN1C(=O)/C(=c2\sc3nc(=O)c(Cc4ccccc4)nn3c2=O)c2ccccc21,-12.1%,16.6%,?,-20.1,6.3%,?,/
CCOc1ccc(N(Cc2cc3cc(C)ccc3[nH]c2=O)C(=O)c2cccc(Cl)c2)cc1,-6.0%,/,/,/,/,11.3%,/
COc1ccc(-c2nnc(C3CCN(C(=O)c4ccccc4F)CC3)o2)cc1,-12.5%,/,/,/,/,-16.5%,/
COc1ccc(NC(=O)Nc2c[nH]c(=O)[nH]c2=O)c(OC)c1,-22.0%,/,/,/,/,16.5%,/
O=c1cc(-c2ccccc2)[nH]n1-c1nc2ccccc2[nH]1,-16.1%,-23.0%,-7.9%,-76.3*,-6.5%,-21.5%,2.2%
Cc1cc2ccccc2nc1SCC(=O)NC1CCCC1,-6.9%,16.9%,23.8µM*,-64.6*,1.2%,?,6.2%
CCOc1ccc(NC(=O)/C=C\C(=O)N(c2ccc(C(C)C)cc2)C(C(=O)NCc2ccco2)c2ccc(F)cc2)cc1 (stereo not drawn),-11.4%,/,/,/,/,9.4%,/
COCCNC(=O)c1ccccc1NC(=O)c1nsc2ccccc12,-10.0%,/,/,/,/,-4.9%,/
CCOc1ccc(-n2cc(-c3ccccc3)c3c(N4CCN(c5ccccc5OC)CC4)ncnc32)cc1,-6.2%,/,/,/,/,15.3%,/
